From PubChem BioAssay AID2585 (National Center for Advancing Translational Sciences (NCATS), 2010)
Some of the results follow. Results filed as inconclusive are left out. Unmarked numbers belong to inactive results. Calls of active or inactive are those of the source. Calls follow the shape of the dose curve; as a rule, active = well fitted inhibition curve with a large enough effect; inconclusive = small, poorly fitted or top-dose-only effect; inactive = no such curve, though single readings can be large or run the other way.

Molecular target: RecQ-like DNA helicase BLM (Homo sapiens) (UniProt P54132)
Assay: qHTS Confirmation Assay for Inhibitors of Bloom's syndrome helicase (BLM); also: nearly all actives have a fitted effect of over 45% in size
Conditions: BLM DNA unwinding, fluorescence quenching, biochemical
Source text: Survival of cells and the faithful propagation of the genome depend on elaborate mechanisms of detecting and repairing DNA damage. Treatment of advanced cancer relies on radiation therapy or chemotherapy, which kill cancer cells by causing extensive DNA damage. It is often found, that cancer cells develop resistance to therapy through enhanced activity of DNA repair functions; this has led to an increased interest in developing drugs that interfere with DNA repair, which could sensitize cancer cells to conventional therapy. This validation qHTS assay pertains to human BLM, which is important in resolving abnormal DNA structures formed during replication or homologous recombination. Shutting down the expression of BLM leads to chromosomal instability and higher radiation sensitivity in cultured cells. The validation assay was a fluorescence quenching based kinetic qHTS for BLM Helicase DNA unwinding. The activity was measured as ATP-dependent separation of a 20-bp DNA duplex extended by 30-nt single-stranded tails (forked duplex). The forked DNA substrate was tagged with rhodamine fluorophore (carboxytetramethyl rhodamine, TAMRA) and BHQ-2 (Black Hole Quencher 2) dark quencher. Strand separation results in an increase in the fluorescence of TAMRA (excitation 525 nm, emission 598 nm). This substrate construct operates in a red-shifted region where very few compound library members have been noted to fluoresce (PubChem AIDs 593 and 594). An additional feature of the assay is the inclusion of 2.5 ug/ml poly (dIdC), to reduce interference by compounds such as DNA intercalators, a major source of false inhibitors. Assay Providers: Ian Hickson, University of Oxford Opher Gileadi, Structural Genomics Consortium, University of Oxford Screening Center PI: Austin, C.P. Screening Center: NIH Chemical Genomics Center [NCGC]
Three uL of reaction buffer (25 mM Tris-HCl (pH 8.0), 5 mM NaCl, 2 mM MgCl2, 1mM DTT, 0.01% Tween- 20, and 2.5 ug/ml poly(dI-dC), including enzyme (50 nM BLM), were dispensed into a 1536-well Greiner black assay plate via solenoid-valve based nanoliter dispensers. Compounds (23 nl each in columns 5-48) and control (23 nl each in column 2 as dose-response) were transferred via a Kalypsys pintool equipped with a 1536-pin array. The plates were incubated for 15 min at room temperature, and then 1 ul of substrates (200 nM DNA and 2 mM ATP, final concentrations) was added to start the reaction. The plate was transferred into a ViewLux high-throughput CCD imager where the reaction progress was measured in a discontinuous kinetic mode (two reads spaced 2 hours apart, with intermediate room temperature incubation of the covered assay plate) by using standard red-fluorescence optics (excitation filter 525 nm, emission filter 598 nm). Enzyme-free and vehicle (DMSO) controls were included for signal normalization.
% is scaled to controls: 0 for no effect and ±100 for the full control effect; potency is read from the fitted curve at half-maximal effect.

RecQ-like DNA helicase BLM (Homo sapiens), sequence (P54132 whole entry, looked up): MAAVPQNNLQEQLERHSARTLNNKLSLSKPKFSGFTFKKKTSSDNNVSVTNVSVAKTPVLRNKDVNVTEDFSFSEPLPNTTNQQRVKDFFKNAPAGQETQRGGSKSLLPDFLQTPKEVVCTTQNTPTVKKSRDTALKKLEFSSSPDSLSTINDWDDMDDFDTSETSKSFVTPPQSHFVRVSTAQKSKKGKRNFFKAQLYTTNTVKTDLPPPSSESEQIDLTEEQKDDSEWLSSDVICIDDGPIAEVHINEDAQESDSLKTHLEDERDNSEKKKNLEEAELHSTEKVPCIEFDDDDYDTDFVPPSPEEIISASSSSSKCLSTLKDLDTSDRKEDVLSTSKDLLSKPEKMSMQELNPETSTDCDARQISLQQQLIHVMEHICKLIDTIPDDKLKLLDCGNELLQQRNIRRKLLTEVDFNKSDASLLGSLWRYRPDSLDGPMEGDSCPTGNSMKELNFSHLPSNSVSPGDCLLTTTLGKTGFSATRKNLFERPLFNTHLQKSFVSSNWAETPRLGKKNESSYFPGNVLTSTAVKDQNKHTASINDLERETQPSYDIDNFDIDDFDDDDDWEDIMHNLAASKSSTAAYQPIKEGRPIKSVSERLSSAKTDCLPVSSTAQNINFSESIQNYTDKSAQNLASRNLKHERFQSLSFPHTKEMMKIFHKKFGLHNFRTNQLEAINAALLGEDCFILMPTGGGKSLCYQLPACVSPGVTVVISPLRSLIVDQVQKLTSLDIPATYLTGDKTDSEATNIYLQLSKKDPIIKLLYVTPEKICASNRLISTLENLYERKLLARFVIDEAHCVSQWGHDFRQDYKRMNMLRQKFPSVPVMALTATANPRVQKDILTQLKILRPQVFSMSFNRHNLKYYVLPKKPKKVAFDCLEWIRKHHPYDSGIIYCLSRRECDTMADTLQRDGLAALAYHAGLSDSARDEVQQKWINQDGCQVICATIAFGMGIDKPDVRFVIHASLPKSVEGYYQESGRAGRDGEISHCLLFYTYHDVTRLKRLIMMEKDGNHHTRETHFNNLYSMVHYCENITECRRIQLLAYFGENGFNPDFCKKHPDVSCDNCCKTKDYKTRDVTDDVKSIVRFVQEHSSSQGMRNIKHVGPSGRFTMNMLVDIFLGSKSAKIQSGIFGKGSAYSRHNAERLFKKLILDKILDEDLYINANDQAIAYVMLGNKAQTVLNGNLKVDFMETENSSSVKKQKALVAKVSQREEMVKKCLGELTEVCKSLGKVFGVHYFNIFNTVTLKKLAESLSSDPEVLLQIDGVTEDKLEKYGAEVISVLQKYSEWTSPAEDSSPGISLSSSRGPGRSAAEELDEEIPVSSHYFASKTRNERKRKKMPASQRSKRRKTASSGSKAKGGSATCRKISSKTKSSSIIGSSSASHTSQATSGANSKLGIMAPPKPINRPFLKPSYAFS

Row | SMILES | Potency | max response, negative = inhibition
1 | COc1ccc(-c2nc3c(c(SCC(=O)Nc4ccc(C(=O)O)cc4)n2)Cc2ccccc2O3)cc1 | 5.13 µM (active) | 
2 | CC(C)(O)c1ccccc1CC[C@H](SCC1(CC(=O)O)CC1)c1cccc(/C=C/c2ccc3ccc(Cl)cc3n2)c1 | 54.1 µM (active) | 
3 | Oc1ccc(N=Cc2sc3ccccc3c2Cl)cc1 |  | -10.8%
4 | CS(=O)(=O)c1ccc2nc(NC(=O)c3ccc(Cl)nc3)sc2c1 |  | 0.0289%
5 | C=C1c2cccc(OC)c2O[C@H](C(=O)OCC)[C@@H]1CCCCCC |  | -13.8%
6 | CN(C(=O)COC(=O)c1cc(-c2ccco2)nc2ccccc12)C1CCS(=O)(=O)C1 (configuration not stated) | 18.2 µM (active) | 
7 | Cc1ccc(-c2nc(SCc3ccc(Br)cc3)n3[nH]c(=O)cc3n2)cc1 | 11.5 µM (active) | 
